# Experimental data taken from PubChem BioAssay AID651910 (Vanderbilt Specialized Chemistry Center, 2012).
# Active and inactive are the calls of the source. No rule for the calls is given here.
# Target: Polyamine deacetylase HDAC10 (Homo sapiens) (UniProt Q969S8)
# Assay: HDAC10 deacetylase inhibition, profiling panel, selectivity assay for E-cadherin restoration project, biochemical, human (AID 651910)
# Chain of Polyamine deacetylase HDAC10 (Homo sapiens) (Q969S8 whole entry, looked up): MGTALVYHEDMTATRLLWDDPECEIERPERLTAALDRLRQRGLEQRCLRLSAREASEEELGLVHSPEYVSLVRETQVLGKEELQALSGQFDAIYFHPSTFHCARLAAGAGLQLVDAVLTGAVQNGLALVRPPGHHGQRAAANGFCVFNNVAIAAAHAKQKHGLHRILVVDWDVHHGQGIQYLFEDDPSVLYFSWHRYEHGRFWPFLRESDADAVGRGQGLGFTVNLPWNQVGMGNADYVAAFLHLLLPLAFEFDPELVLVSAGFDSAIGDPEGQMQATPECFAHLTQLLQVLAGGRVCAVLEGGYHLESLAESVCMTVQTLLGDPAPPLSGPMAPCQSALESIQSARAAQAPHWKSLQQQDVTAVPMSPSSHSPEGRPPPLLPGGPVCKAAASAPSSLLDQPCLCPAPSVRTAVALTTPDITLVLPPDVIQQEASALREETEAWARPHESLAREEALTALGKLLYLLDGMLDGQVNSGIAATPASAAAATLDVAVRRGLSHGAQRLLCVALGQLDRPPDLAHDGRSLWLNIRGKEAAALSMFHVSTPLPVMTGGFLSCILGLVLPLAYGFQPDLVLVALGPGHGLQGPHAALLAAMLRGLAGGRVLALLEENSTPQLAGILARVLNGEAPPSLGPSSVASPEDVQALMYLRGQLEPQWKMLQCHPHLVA
compound,measurement,value
O=C(NCCCNC(=O)c1ccc[nH]c1=O)c1cc(-c2ccccc2)on1,outcome,inactive
